According to PubChem BioAssay (NCATS):
Results filed as inconclusive are left out. Activity calls are given as the source filed them. Unless noted, calls follow the shape of the dose curve; as a rule, active = well fitted curve in either direction with a large enough effect (not every such curve was filed as active); inconclusive = small, poorly fitted or top-dose-only effect, or another doubt; inactive = flat fitted curve, though single readings scatter.

Tests used:
[1] = AP1 Signaling Pathway (AID 357); details: ME-180 AP-1-bla reporter, EGF-induced, beta-lactamase ratio, 5 h; at 17.2 µM (top of the series) unless noted;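 also: ME-180 reporter cells stimulated with EGF at its EC50 level; % is scaled to controls: 0 for no effect and ±100 for the full control effect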
Procedure, shortened: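 Beta-lactamase reporter under AP-1 response element, ME-180 background. Stimulus: EC50 EGF. Compound exposure 5 h, 37 °C. Detection: CCF4, 2.5 h RT, 460/530 nm. Values: AC50 from titration.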

[2] = NFAT Signaling Pathway (AID 444); details: Jurkat NFAT-bla M1, carbachol, beta-lactamase ratio, 5 h; at 17.2 µM (top of the series) unless noted;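 also: carbachol stimulus at about its EC50 of 1 µM final; % is scaled to controls: 0 for no effect and ±100 for the full control effect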
Procedure, shortened: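 Read-out: CCF4 FRET ratio (460 nm/530 nm) after 1 h RT dye loading, used for %activity and AC50 from titration series. Cells: Jurkat NFAT-β-lactamase/M1 line, treated with compound plus 1 uM carbachol for 5 h, 37 °C.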

[3] = Stat Signaling Pathway (AID 446); details: ME-180 (cervical carcinoma) SIE beta-lactamase reporter, IL-6 stimulated, 5 h; at 17.2 µM (top of the series) unless noted;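 also: ME-180 cervical cancer cells given 40 pM IL-6 alongside compound; SIE-controlled beta-lactamase reporter measured as 460/530 nm FRET emission ratio; % is scaled to controls: 0 for no effect and ±100 for the full control effect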
Procedure, shortened: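 Normalization used AC90 stimulation (300 pM IL-6) and AC90 inhibition (125 nM pan-JAK inhibitor at 40 pM IL-6). The underlying signal is SIE-driven beta-lactamase in ME-180 cells after 5 h IL-6 exposure with compound.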

[4] = molecular target: Cytochrome P450 1A2 (Homo sapiens) (UniProt P05177); assay: p450-cyp1a2 (AID 410; calls by dose curve; also: potency is read from the fitted curve at half-maximal effect;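 as to activity change, negative = inhibition: -100% = full effect of reference inhibitor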)
Procedure, shortened: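 O-Demethylation of luciferin 6' methyl ether by human CYP1A2 is monitored as luciferase luminescence. Substrate sits at Km (100uM); enzyme is 20nM. Values are scaled to 57 uM furafylline as maximal inhibition.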

[5] = molecular target: Mitogen-activated protein kinase 10 (Mus musculus) (UniProt Q61831); assay: JNK3 AlphaScreen Assay (AID 530);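 also: kinase came from lysate of stimulated human HepG2 cells; signal reports phosphorylation of biotinylated GST-cJun 1-79 at Ser73 with 10 µM ATP; % is scaled to controls: 0 for no effect and ±100 for the full control effect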
Procedure, shortened: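 qHTS titrations with 15 min compound pre-incubation before adding ATP (10 uM final). Read-out: AlphaScreen of Ser73-phosphorylated biotin-GST-cJun using HepG2 lysate JNK3 activated by IL-1β and TNFα.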

[6] = molecular target: 3',5'-cyclic-AMP phosphodiesterase 4B (Homo sapiens) (UniProt Q07343); assay: qHTS Assay for Inhibitors of PDE-IV (AID 607; active = well fitted activation curve with a large enough effect in the main read-out, with a control signal flat, not every such curve was filed as active; also: % of control where 0% means no effect)
Procedure, shortened: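 HEK293 ACTOne cells with CNG channel (1000/well), endogenous PDE4; membrane potential dye, compounds up to 22.9 uM final. Fluorescence Ex 535/Em 590; RO 20-1724 (100 uM final) as reference.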

[7] = molecular target: Glucocorticoid receptor (Homo sapiens) (UniProt P04150); assay: GR-GFP Redistribution (AID 450;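 active = compounds whose dose series gives a full or clear partial fitted curve of increased nuclear translocation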; also: potency is read from the fitted curve at half-maximal effect)
[8] = molecular target: Glucocorticoid receptor (Homo sapiens) (UniProt P04150); assay: GR-EFC Redistribution (AID 451; calls by dose curve; also: potency is read from the fitted curve at half-maximal effect); details: CHO-K1 GR-EFC translocation, beta-gal luminescence, 2 h
Procedure, shortened: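 Translocation of GR-ED fusion to nuclear EA restores b-gal, read by luminescence after 1 h room-temperature detection. Engineered CHO-K1 biosensor cells, 1,000/well, exposed 2 h at 37 C to titrations up to 46 uM final.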

[9] = molecular target: Cytochrome P450 3A4 (Homo sapiens) (UniProt P08684); assay: qHTS Assay for Activators of Cytochrome P450 3A4 (AID 885; active = well fitted curve in the direction sought with a large enough effect; an effect the other way counts as inactive or inconclusive; also: nearly all actives have a fitted effect of over 65% in size)
Procedure, shortened: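 Human CYP3A4 dealkylates Luciferin-PPXE to luciferin, which luciferase detection converts to light. Substrate was at its KM (25uM), buffer 200mM KPO4, reaction 60 min at RT.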

[10] = Confirmation and Secondary Assay for Modulators of Hemoglobin Beta Chain Splicing at IVS2 705 locus (AID 930; active = well fitted curve in the direction sought with a large enough effect; an effect the other way counts as inactive or inconclusive;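 also: HeLa cells stably expressing the EGFP-705 splicing reporter; GFP fluorescence per well restored by corrected splicing of the IVS2-705 intron in EGFP; % of control where 0% means no effect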)
Procedure, shortened: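 HeLa EGFP-705 reporter; 500 cells/well, o/n 37C 5% CO2; cpd 2 d; 488 ex/500-520 em laser scan; total peak GFP intensity/well. Ref: 500 nM […] antisense PNA.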

[11] = molecular target: Guanine nucleotide-binding protein G(i) subunit alpha-1 (Homo sapiens) (UniProt P63096); assay: qHTS Assay for Inhibitors of RGS12 GoLoco Motif Activity (Green Fluorophore) (AID 879; active = well fitted curve in the direction sought with a large enough effect; an effect the other way counts as inactive or inconclusive;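 also: 0% = labeled peptide with Gαi1 and full inhibition = labeled peptide alone without protein; negative values mean loss of peptide binding seen as reduced polarization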)
Procedure, shortened: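 A drop in FITC polarization marked displacement of the FITC-tagged RGS12 GoLoco peptide (10 nM) from Gαi1 (50 nM). Compounds were incubated 10 min at room temperature in Tris pH 7.5 buffer containing 150 mM NaCl, 0.1 mM GDP and 0.05% NP40; unlabeled peptide titration served as control.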

[12] = qHTS Assay for Identification of Small Molecule Antagonists for NFkB Signaling Pathway (AID 895; active = well fitted inhibition curve with a large enough effect in the signal ratio, with a control signal flat, not every such curve was filed as active; the % refers to the signal ratio; also: potency is read from the fitted curve at half-maximal effect)
Procedure, shortened: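 Beta-lactamase reporter read-out (460 and 530 nm emission ratio, 405 nm excitation, 2 hrs substrate loading RT) after 5 hr stimulation with 10 pM TNF alpha in compound-treated NFkB-bla ME-180 cells in low-serum medium.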

[13] = qHTS Assay for Identification of Small Molecule Agonists for Thrombopoietin (TPO) Signaling Pathway (AID 917; active = well fitted curve in the direction sought with a large enough effect; an effect the other way counts as inactive or inconclusive; also: % is scaled to controls: 0 for no effect and ±100 for the full control effect)
Procedure, shortened: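 Quantitative HTS for pathway activators: compounds were pin-transferred onto IL-3-starved Ba/F3 cells expressing human TPO receptor, TPO was added at its EC50 (26 pM final), and after 24 hrs at 37 C reporter luciferase was measured.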

[14] = molecular target: Muscarinic acetylcholine receptor M1 (Rattus norvegicus) (UniProt P08482); assay: qHTS Assay for Antagonists of Acetylcholine Muscarinic M1 Receptor: Measurement of IP-One Response (AID 944; active = well fitted curve in the direction sought with a large enough effect; an effect the other way counts as inactive or inconclusive; also: nearly all actives have a fitted effect of over 75% in size)
Procedure, shortened: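 Antagonist mode with rat M1 receptor transfected into CHO cells. Compound is added first for 10 min, carbachol at its EC80 follows for 30 min, and lysis reagents then allow TR-FRET detection of accumulated IP1.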

[15] = molecular target: Pyruvate kinase (Leishmania mexicana) (UniProt Q27686); assay: qHTS Validation Assay for Inhibitors of Leishmania Mexicana Pyruvate Kinase (AID 945; active = well fitted curve in the direction sought with a large enough effect; an effect the other way counts as inactive or inconclusive;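 also: 0% = DMSO only neutral control wells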)
Procedure, shortened: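 Substrate mix (0.5 mM PEP, 0.1 mM ADP, 7 mM MgCl2, 50 mM KCl, pH 7.2 imidazole) received compound by pin tool, then 0.2 nM LmPYK E451W. After 1 h at room temperature, PKLight was added and luminescence measured.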

[16] = molecular target: Pyruvate kinase PKM (Homo sapiens) (UniProt P14618); assay: qHTS Assay for Activators of Human Muscle Pyruvate Kinase (AID 954; active = well fitted curve in the direction sought with a large enough effect, not every such curve was filed as active;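 also: 0% = uninhibited enzyme and -100% = no enzyme or full thiadiazolimine inhibition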)
Procedure, shortened: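 Compound pinned into substrate mix (0.5 mM PEP, 0.1 mM ADP), then 0.1 nM PKM2 added; 1 h, RT. Stop/detection luciferase reagent added, luminescence read. Normalized to no-inhibition and no-enzyme or reference-inhibitor controls.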

[17] = molecular target: Alpha-galactosidase A (Homo sapiens) (UniProt P06280); assay: Counterscreen for Glucocerebrosidase Inhibitors: qHTS Assay for Human alpha-Galactosidase at pH 4.5 (AID 992; active = well fitted curve in the direction sought with a large enough effect; an effect the other way counts as inactive or inconclusive; also: 0% is about no effect)
Procedure, shortened: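 Steps: enzyme (2 nM final), then compound across 0.7 nM to 77 uM, then 80 uM fluorogenic galactopyranoside substrate; incubate 20 min at room temperature; quench at pH 10; measure fluorescence at 365/440 nm.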

[18] = molecular target: alpha-glucosidase (Oryza sativa, rice) (UniProt Q653V4); assay: Counterscreen for Glucocerebrosidase Inhibitors: qHTS Assay for Rice alpha-Glucosidase at pH 5.0 (AID 997; active = well fitted curve in the direction sought with a large enough effect; an effect the other way counts as inactive or inconclusive;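 also: 0% = full activity with enzyme and -100% = basal without enzyme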)
Procedure, shortened: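 Endpoint fluorogenic assay at pH 5.0: compounds (0.7 nM to 77 uM) titrated against 4 nM rice enzyme and 400 uM 4-MU-alpha-glucoside for 20 min at room temperature; NaOH/glycine stop, read ex 365/em 440 nm, Hill-fitted AC50.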

[19] = molecular target: Cytochrome P450 2D6 (Homo sapiens) (UniProt P10635); assay: qHTS Assay for Inhibitors and Substrates of Cytochrome P450 2D6 (AID 891; active = well fitted curve in the direction sought with a large enough effect; an effect the other way counts as inactive or inconclusive; also: potency is read from the fitted curve at half-maximal effect; nearly all actives have a fitted effect of over 60% in size)
Procedure, shortened: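 Luminescent read-out of luciferin formed by 5 nM human CYP2D6 demethylating 30 uM Luciferin-ME EGE (Km level) over 60 min at room temperature after NADPH regeneration addition. Data normalized to full inhibition by 1.43 uM quinidine.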

Sequence of Cytochrome P450 1A2 (Homo sapiens) (P05177 whole entry, looked up): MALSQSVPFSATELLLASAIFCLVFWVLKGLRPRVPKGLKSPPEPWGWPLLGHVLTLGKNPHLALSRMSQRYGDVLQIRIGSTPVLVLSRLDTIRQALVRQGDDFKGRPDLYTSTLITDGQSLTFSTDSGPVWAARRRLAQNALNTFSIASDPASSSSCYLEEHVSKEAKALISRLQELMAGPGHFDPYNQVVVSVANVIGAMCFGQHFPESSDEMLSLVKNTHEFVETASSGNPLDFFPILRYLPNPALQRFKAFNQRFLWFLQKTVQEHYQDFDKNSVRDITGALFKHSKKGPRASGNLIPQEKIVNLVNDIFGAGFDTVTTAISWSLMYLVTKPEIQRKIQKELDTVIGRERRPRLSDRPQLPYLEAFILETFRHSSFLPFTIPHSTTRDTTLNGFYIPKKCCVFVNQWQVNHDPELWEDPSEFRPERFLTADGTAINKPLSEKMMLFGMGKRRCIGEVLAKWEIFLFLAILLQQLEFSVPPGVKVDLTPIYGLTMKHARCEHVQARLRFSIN
Sequence of Glucocorticoid receptor (Homo sapiens) (P04150 whole entry, looked up, the tested form may be a part): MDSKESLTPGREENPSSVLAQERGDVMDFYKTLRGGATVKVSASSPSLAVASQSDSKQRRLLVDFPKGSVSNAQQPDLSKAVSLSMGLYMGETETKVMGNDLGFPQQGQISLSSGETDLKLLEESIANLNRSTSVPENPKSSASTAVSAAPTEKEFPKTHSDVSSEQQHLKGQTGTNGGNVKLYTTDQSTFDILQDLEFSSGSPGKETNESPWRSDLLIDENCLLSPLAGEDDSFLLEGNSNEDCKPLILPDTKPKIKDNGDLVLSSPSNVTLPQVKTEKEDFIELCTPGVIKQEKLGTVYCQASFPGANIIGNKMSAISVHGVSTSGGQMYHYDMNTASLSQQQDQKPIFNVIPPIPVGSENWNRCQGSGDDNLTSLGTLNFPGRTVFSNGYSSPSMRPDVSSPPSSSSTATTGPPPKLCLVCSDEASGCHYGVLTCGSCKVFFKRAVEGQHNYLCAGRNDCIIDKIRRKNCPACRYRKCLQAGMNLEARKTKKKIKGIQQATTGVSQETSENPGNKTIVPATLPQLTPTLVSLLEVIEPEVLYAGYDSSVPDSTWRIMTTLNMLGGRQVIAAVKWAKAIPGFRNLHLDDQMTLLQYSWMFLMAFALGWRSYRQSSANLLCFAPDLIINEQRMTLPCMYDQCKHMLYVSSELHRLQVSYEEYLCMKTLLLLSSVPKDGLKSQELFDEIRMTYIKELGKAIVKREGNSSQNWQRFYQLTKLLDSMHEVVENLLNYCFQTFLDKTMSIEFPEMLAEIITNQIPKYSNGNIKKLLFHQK
Sequence of 3',5'-cyclic-AMP phosphodiesterase 4B (Homo sapiens) (Q07343 whole entry, looked up): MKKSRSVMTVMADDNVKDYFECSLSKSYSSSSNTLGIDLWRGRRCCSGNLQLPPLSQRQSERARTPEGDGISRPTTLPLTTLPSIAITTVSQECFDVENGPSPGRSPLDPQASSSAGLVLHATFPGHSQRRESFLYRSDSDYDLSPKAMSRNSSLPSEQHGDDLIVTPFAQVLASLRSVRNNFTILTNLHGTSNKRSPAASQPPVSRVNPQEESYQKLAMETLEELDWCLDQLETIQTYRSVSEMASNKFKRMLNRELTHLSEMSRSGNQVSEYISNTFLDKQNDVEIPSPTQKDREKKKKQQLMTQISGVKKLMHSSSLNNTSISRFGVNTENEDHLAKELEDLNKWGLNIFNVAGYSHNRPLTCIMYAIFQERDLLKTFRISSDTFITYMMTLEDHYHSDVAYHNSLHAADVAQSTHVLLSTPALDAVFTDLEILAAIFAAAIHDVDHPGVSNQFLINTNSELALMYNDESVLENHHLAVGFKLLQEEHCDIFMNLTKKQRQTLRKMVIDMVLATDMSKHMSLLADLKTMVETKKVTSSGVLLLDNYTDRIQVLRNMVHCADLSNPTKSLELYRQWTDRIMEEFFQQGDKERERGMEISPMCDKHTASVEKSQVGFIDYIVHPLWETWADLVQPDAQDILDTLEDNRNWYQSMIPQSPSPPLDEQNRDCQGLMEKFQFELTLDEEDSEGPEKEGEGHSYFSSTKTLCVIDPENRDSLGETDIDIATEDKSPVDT
Sequence of Pyruvate kinase (Leishmania mexicana) (Q27686 2-499 E452W): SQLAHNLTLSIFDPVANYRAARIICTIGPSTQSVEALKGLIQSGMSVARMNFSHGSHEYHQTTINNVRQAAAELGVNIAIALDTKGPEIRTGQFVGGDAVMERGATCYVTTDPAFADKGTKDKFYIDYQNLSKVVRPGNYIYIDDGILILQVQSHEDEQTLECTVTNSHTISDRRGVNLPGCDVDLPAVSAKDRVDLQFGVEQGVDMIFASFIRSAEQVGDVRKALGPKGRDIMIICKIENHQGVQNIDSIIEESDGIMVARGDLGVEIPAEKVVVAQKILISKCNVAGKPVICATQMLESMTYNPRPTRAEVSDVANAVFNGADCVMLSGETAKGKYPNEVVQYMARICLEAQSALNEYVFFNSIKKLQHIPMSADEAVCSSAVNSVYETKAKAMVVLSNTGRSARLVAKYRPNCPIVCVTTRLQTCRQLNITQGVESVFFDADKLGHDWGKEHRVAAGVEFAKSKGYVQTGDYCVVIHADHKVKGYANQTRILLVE
Sequence of Muscarinic acetylcholine receptor M1 (Rattus norvegicus) (P08482 whole entry, looked up): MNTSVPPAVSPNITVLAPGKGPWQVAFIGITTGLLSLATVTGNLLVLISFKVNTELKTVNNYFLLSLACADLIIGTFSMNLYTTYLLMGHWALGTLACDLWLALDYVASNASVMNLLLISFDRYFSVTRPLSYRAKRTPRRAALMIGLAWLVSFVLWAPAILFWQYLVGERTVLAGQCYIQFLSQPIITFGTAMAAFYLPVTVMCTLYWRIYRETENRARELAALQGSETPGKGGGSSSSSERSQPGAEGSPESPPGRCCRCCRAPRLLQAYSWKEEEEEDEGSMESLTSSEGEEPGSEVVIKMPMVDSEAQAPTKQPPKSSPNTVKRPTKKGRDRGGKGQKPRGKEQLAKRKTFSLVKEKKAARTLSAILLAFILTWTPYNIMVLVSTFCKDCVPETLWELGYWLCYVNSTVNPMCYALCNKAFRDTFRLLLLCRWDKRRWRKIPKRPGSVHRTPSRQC
Sequence of Cytochrome P450 3A4 (Homo sapiens) (P08684 whole entry, looked up): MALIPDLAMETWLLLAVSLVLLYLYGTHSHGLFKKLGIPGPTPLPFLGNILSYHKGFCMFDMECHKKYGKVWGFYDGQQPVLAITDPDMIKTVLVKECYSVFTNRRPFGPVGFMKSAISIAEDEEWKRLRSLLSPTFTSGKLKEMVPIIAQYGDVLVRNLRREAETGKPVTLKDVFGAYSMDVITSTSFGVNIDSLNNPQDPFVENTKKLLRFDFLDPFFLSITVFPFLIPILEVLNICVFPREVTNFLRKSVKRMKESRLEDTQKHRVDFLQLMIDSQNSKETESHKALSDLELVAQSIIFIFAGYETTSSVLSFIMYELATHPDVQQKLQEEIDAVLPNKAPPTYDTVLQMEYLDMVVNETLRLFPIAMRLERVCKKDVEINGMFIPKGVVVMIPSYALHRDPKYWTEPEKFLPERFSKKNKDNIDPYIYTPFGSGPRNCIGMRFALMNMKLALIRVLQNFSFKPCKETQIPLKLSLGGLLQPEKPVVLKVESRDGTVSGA
Sequence of Guanine nucleotide-binding protein G(i) subunit alpha-1 (Homo sapiens) (P63096 whole entry, looked up): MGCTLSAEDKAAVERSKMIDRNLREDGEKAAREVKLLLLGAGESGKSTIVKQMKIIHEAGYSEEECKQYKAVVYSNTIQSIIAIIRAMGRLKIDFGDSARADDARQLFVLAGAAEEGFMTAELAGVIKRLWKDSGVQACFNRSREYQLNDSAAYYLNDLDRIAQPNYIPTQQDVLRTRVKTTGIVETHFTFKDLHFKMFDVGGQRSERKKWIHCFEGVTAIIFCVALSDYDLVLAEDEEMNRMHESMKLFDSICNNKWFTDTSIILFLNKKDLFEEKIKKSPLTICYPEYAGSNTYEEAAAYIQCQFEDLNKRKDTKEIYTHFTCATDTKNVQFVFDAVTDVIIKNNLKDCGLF
Sequence of Pyruvate kinase PKM (Homo sapiens) (P14618 whole entry, looked up): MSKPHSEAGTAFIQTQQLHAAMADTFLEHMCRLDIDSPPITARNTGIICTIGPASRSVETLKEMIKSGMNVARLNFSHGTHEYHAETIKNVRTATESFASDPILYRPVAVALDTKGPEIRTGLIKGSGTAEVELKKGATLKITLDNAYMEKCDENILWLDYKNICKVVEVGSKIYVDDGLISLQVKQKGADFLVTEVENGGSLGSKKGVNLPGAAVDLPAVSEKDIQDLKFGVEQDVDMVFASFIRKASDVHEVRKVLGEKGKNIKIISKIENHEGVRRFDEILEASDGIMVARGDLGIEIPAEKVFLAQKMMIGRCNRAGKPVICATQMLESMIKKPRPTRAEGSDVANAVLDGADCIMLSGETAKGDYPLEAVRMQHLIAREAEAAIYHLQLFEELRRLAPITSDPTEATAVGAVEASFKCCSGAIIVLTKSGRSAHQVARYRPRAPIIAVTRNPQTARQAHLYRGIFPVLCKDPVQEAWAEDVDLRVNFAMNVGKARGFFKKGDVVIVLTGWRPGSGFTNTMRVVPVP
Sequence of Cytochrome P450 2D6 (Homo sapiens) (P10635 whole entry, looked up): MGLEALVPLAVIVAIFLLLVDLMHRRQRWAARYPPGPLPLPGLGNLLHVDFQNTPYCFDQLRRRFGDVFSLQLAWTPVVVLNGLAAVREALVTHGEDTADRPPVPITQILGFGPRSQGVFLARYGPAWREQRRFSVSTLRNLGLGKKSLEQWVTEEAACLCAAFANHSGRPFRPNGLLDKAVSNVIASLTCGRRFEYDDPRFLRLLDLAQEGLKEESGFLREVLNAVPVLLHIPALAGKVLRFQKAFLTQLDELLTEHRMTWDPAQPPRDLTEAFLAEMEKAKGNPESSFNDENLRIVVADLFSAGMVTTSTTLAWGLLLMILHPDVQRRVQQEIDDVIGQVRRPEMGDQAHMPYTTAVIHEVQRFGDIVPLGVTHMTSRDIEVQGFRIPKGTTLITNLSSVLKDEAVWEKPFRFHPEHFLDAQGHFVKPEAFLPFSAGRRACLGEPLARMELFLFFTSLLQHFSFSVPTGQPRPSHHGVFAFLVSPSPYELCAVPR

CN1CC(=O)Nc2ccc(F)cc2C1=O
inactive: activity change, negative = inhibition [1] 13.4% | activity change, negative = inhibition [2] -4.14% | activity, negative = inhibition [3] 3.5%

Cc1cc(=O)oc(C)c1C(=O)NCCNC(=O)c1c(C)cc(=O)oc1C
inactive: activity change, negative = inhibition [1] 7.25% | activity change, negative = inhibition [2] 6.33% | activity, negative = inhibition [3] 6.54%

Nc1nonc1OCCc1ccccc1
inactive: activity change, negative = inhibition [1] 2.66% | activity change, negative = inhibition [2] 3.18% | activity, negative = inhibition [3] -6.28%

N#Cc1ccc(OC(=O)c2ccc(N=C(N)N)cc2)cc1
inactive: activity change, negative = inhibition [1] -0.971% [at 7.69 µM] | activity, negative = inhibition [3] -5.61% [at 7.69 µM] | activity change, negative = inhibition [5] 1.07% [at 11.4 µM] | Potency [6]
active: Potency [4] 2510 nM

COCCCN1C(=O)C(O)=C(C(=O)c2ccco2)C1c1ccc(Br)cc1 (stereo not drawn)
inactive: activity change, negative = inhibition [1] -15.5% | activity change, negative = inhibition [2] 11.4% | activity, negative = inhibition [3] -8.56%

COCCNc1nc(-c2ccc(N(C)C)cc2)nc2ccccc12
inactive: activity change, negative = inhibition [1] 26.5% [at 7.69 µM] | activity, negative = inhibition [3] 4.49% [at 7.69 µM] | Potency [7] > 46000 nM | Potency [8] > 46000 nM | Potency [5] | Potency [6] | Potency [9] | Potency [10]
active: Potency [4] 631 nM

CC1(C)Cc2c(sc3ncn4nc(-c5ccco5)nc4c23)CO1
inactive: activity change, negative = inhibition [1] -5.24% | activity change, negative = inhibition [2] 8.04% | activity, negative = inhibition [3] -2.67%

C[C@@]12CCC(=O)C=C1CC[C@@H]1[C@@H]2[C@H](O)C[C@]2(C)[C@@H]1CC[C@]2(O)C(=O)COC(=O)CCC(=O)O
active: Potency [7] 112 nM | Potency [8] 1120 nM | Potency [12] 224 nM
inactive: activity change, negative = inhibition [1] -0.329% [at 38 µM] | Potency [4] | activity, negative = inhibition [3] -14.6% [at 38 µM] | Potency [5] | Potency [6] | outcome [11] | Potency [13] | Potency [14] | Potency [15] | outcome [16] | outcome [17] | outcome [18]

CCOC(=O)c1[nH]c2cc3c(cc2c1NC(=O)CN1CCc2ccccc2C1)OCO3
inactive: activity change, negative = inhibition [1] -23.5% | activity change, negative = inhibition [2] -10.9%

CC1(NC[C@@H](O)COc2cccc3[nH]ccc23)CCC(C(C)(C)NC(=O)CBr)CC1 (stereo partly drawn)
active: Potency [19] 1260 nM
inactive: activity change, negative = inhibition [1] 7.03% [at 38 µM] | Potency [4] | activity, negative = inhibition [3] 18.1% [at 38 µM] | Potency [7] > 46000 nM | Potency [8] > 46000 nM | Potency [6]
